# Experimental data published in PubChem BioAssay.
# Values without a mark were called inactive.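 Rule for the calls, unless noted: active = viability at or below 27.92% in each of two runs, the all-compound median minus 4 SD; inconclusive = no clear call, values can overlap the other calls; inactive = the rest.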 Results filed as inconclusive are left out.
# Assay: viability of PTEN-null HCT116 cells – cell-based, HCT116 clonal line, CellTiter-Glo, pilot screen (AID 824);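 note: 0% = 20 µM Hyamine control and 100% = vehicle cell control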
# Settings: HCT116 PTEN-deleted viability, 60 h, at 10 µM, active compounds read low
row,Compound,viability
1,COc1ccc(NC(=O)N(Cc2ccc(C)cc2)Cc2ccccn2)c(OC)c1,96%
2,COc1cc(C(=O)N2CCN(C(=O)C(Cc3cc(C)ccc3C)NC(C)=O)CC2)cc(OC)c1OC (stereo not given),88.2%
3,O=C1C2CCCN2C(c2ccc(F)cc2)N1c1cccc(Cl)c1 (stereo not given),99.6%
4,COc1cccc(NC(=O)c2ccncc2)c1,100%
5,CC(=O)Nc1cc(-c2nn3c(C)nnc3s2)ccc1C,90.3%
6,O=C1CC(c2ccccc2)CC(O)=C1C=NCCN1CCNCC1 (stereo not given),98.1%
7,O=C(NCc1ccc2c(c1)OCO2)c1cnc2n(c1=O)CCS2,98%
8,COc1ccc(OC)c(CCNC(=O)C2CCN(c3nnc(-n4cccc4)s3)CC2)c1,81.9%
9,COc1ccc(OCCSc2ncnc3nc[nH]c23)cc1,81.3%
10,CC(CCc1ccco1)NC(=O)Cn1nc(Cc2ccncc2)c2ccccc2c1=O (stereo not given),92.7%
11,Cc1oc(-c2ccc(Cl)cc2)nc1CN1CCCC(C(=O)N2CCN(C(=O)c3ccco3)CC2)C1 (stereo not given),54.6%
12,O=C(CC1(O)C(=O)Nc2ccccc21)c1ccccc1 (stereo not given),96.7%
13,c1cc(-c2nnc3n2CCC3)[nH]n1,104%
14,Cc1ccnc(SCCn2c(N3CCCCC3)nc3c2c(=O)[nH]c(=O)n3C)n1,107%
15,CC(C)(C)c1ccc(OCC(=O)N2CCN(C=O)CC2)cc1,100%
16,CCC(C)(c1ccc(C(=O)OC)s1)c1ccc(C(=O)OC)s1,76.8%
17,CCOC(=O)N1CCC(NC(=O)CSCc2nc(-c3sccc3C)oc2C)CC1,83.5%
18,CCc1cccc(Nc2cc(C)nc3ncnn23)c1,93%
19,CC(=O)CCS(=O)(=O)c1ccc(C)c(C)c1,90.2%
20,N=c1n(CCOc2ccccc2)c2ccccc2n1CCN1CCOCC1,85.8%

row,Compound,viability
1,COc1cccc2c(=O)c(C/C=C(/C)Cl)c(C)[nH]c12,91.6%
2,COC(=O)C(C(=O)OC)C(C(=O)OC)C(C(=O)OC)C(=O)OC,92.6%
3,CC1CCCCN1c1nnc(NC(=O)Cn2c(=O)oc3ccccc32)s1 (stereo not given),97.8%
4,COc1cccc(-c2nnc(NC(=O)C3CCCCC3)o2)c1,85.7%
5,COC(=O)c1ccsc1NC(=O)C1COc2ccccc2O1 (stereo not given),85.5%
6,Cc1cccc(Nc2ncnc3nc[nH]c23)c1C,103%
7,O=C(CCc1ccccc1)N1CCN(CCO)CC1,110%
8,CN1CCCN(Cc2ccccc2C(F)(F)F)CC1,98.1%
9,CC(=O)Nc1ccc(-c2cc(NC(C)=O)n(-c3ccccc3)n2)cc1,91.7%
10,CCCCCn1c(CCNC(=O)c2cccs2)nc2ccccc21,86.4%
11,Cc1ccc2ccc(S(=O)(=O)n3nc(C)cc3C)cc2c1,81.2%
12,CCOC(=O)Cc1csc(NC(=O)CN2C(=O)c3ccccc3S2(=O)=O)n1,101%
13,O=C(NCc1ccccn1)c1ccc2ccccc2n1,102%
14,CCCc1ccc(Oc2c(-c3ccc(O)c(C)c3O)n[nH]c2C)cc1,74.3%
15,COc1ccc(C(CNC(=O)C2CC(=O)N(Cc3ccc(C)cc3)C2)N(C)C)cc1 (stereo not given),95.7%
16,CN(Cc1ccco1)C(=O)C(Cc1ccccc1)NS(=O)(=O)c1ccc2c(c1)CCC(=O)N2 (stereo not given),84.4%
17,O=C(O)C1CCCCC1C(=O)NCc1cn2ccccc2n1 (stereo not given),93.7%
18,CCN1CCN(CC(=O)Nc2ccccc2)C(=O)C1=O,107%
19,Nc1c(S(=O)(=O)c2ccccc2)c2nc3ccccc3nc2n1Cc1ccco1,73.8%
20,Cc1nc2ccccc2c2oc(C(=O)N3CCc4ccccc43)cc12,89.1%

# Assay: RAM pathway blockade in budding yeast – dse1pr::URA3 reporter, 5-FOA selection, pilot screen (AID 869;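 active = inhibition over a set limit, the all-compound mean plus 3 SD, in both replicate runs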;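 note: 0% = DMSO wells with no growth and 100% = 10 µM 1-NA-PP1 with full growth; RAM network block rescues cells from 5-FOA so hits raise OD615 growth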)
# Settings: S. cerevisiae dse1pr::URA3 5-FOA growth, OD615, 2 d; at 10 µM; active compounds read high; strain carries analog-sensitive mutant Cbk1 kinase
row,Compound,inhibition
1,COc1ccc(NC(=O)N(Cc2ccc(C)cc2)Cc2ccccn2)c(OC)c1,0.455%
2,COc1cc(C(=O)N2CCN(C(=O)C(Cc3cc(C)ccc3C)NC(C)=O)CC2)cc(OC)c1OC (stereo not given),1.05%
3,O=C1C2CCCN2C(c2ccc(F)cc2)N1c1cccc(Cl)c1 (stereo not given),0.63%
4,COc1cccc(NC(=O)c2ccncc2)c1,1.18%
5,CC(=O)Nc1cc(-c2nn3c(C)nnc3s2)ccc1C,3.41%
6,O=C1CC(c2ccccc2)CC(O)=C1C=NCCN1CCNCC1 (stereo not given),-0.42%
7,O=C(NCc1ccc2c(c1)OCO2)c1cnc2n(c1=O)CCS2,1.17%
8,COc1ccc(OC)c(CCNC(=O)C2CCN(c3nnc(-n4cccc4)s3)CC2)c1,4.26%
9,COc1ccc(OCCSc2ncnc3nc[nH]c23)cc1,3.27%
10,CC(CCc1ccco1)NC(=O)Cn1nc(Cc2ccncc2)c2ccccc2c1=O (stereo not given),2.26%
11,Cc1oc(-c2ccc(Cl)cc2)nc1CN1CCCC(C(=O)N2CCN(C(=O)c3ccco3)CC2)C1 (stereo not given),-0.38%
12,O=C(CC1(O)C(=O)Nc2ccccc21)c1ccccc1 (stereo not given),0.055%
13,c1cc(-c2nnc3n2CCC3)[nH]n1,1.51%
14,Cc1ccnc(SCCn2c(N3CCCCC3)nc3c2c(=O)[nH]c(=O)n3C)n1,1.52%
15,CC(C)(C)c1ccc(OCC(=O)N2CCN(C=O)CC2)cc1,1.25%
16,CCC(C)(c1ccc(C(=O)OC)s1)c1ccc(C(=O)OC)s1,0.63%
17,CCOC(=O)N1CCC(NC(=O)CSCc2nc(-c3sccc3C)oc2C)CC1,1.34%
18,CCc1cccc(Nc2cc(C)nc3ncnn23)c1,0.465%
19,CC(=O)CCS(=O)(=O)c1ccc(C)c(C)c1,0.885%
20,N=c1n(CCOc2ccccc2)c2ccccc2n1CCN1CCOCC1,0.845%

row,Compound,inhibition
1,COc1cccc2c(=O)c(C/C=C(/C)Cl)c(C)[nH]c12,0.075%
2,COC(=O)C(C(=O)OC)C(C(=O)OC)C(C(=O)OC)C(=O)OC,0.42%
3,CC1CCCCN1c1nnc(NC(=O)Cn2c(=O)oc3ccccc32)s1 (stereo not given),-0.575%
4,COc1cccc(-c2nnc(NC(=O)C3CCCCC3)o2)c1,1.85%
5,COC(=O)c1ccsc1NC(=O)C1COc2ccccc2O1 (stereo not given),0.425%
6,Cc1cccc(Nc2ncnc3nc[nH]c23)c1C,2.98%
7,O=C(CCc1ccccc1)N1CCN(CCO)CC1,0.715%
8,CN1CCCN(Cc2ccccc2C(F)(F)F)CC1,1.25%
9,CC(=O)Nc1ccc(-c2cc(NC(C)=O)n(-c3ccccc3)n2)cc1,0.97%
10,CCCCCn1c(CCNC(=O)c2cccs2)nc2ccccc21,2.39%
11,Cc1ccc2ccc(S(=O)(=O)n3nc(C)cc3C)cc2c1,2.06%
12,CCOC(=O)Cc1csc(NC(=O)CN2C(=O)c3ccccc3S2(=O)=O)n1,3.63%
13,O=C(NCc1ccccn1)c1ccc2ccccc2n1,1.32%
14,CCCc1ccc(Oc2c(-c3ccc(O)c(C)c3O)n[nH]c2C)cc1,-2.1%
15,COc1ccc(C(CNC(=O)C2CC(=O)N(Cc3ccc(C)cc3)C2)N(C)C)cc1 (stereo not given),1.3%
16,CN(Cc1ccco1)C(=O)C(Cc1ccccc1)NS(=O)(=O)c1ccc2c(c1)CCC(=O)N2 (stereo not given),2.2%
17,O=C(O)C1CCCCC1C(=O)NCc1cn2ccccc2n1 (stereo not given),0.43%
18,CCN1CCN(CC(=O)Nc2ccccc2)C(=O)C1=O,1.19%
19,Nc1c(S(=O)(=O)c2ccccc2)c2nc3ccccc3nc2n1Cc1ccco1,2.83%
20,Cc1nc2ccccc2c2oc(C(=O)N3CCc4ccccc43)cc12,0.625%
